Measurements taken from PubChem BioAssay.
A number with no mark means an inactive call. The list shows a part of the results. Activity calls are given as the source filed them.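 How the source made its calls, unless noted: active means mean inhibition over 43.08%, the solvent-only control mean plus 3 SD; inactive means the rest.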

What was measured:
[1] = target: Nuclear receptor coactivator 3 (Homo sapiens) (UniProt Q9Y6Q9); assay: SRC3 coactivator transcriptional activity inhibitors, confirmation, cell-based, luminescence, quadruplicate (AID 588792); conditions: HEK293 GAL4-SRC3 luciferase reporter, at 3.6 µM, stronger effect = higher value;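 further: 0% = DMSO treated cells and 100% = gossypol at 36 µM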
Chain of Nuclear receptor coactivator 3 (Homo sapiens) (Q9Y6Q9 whole entry, looked up, the tested form may be a part): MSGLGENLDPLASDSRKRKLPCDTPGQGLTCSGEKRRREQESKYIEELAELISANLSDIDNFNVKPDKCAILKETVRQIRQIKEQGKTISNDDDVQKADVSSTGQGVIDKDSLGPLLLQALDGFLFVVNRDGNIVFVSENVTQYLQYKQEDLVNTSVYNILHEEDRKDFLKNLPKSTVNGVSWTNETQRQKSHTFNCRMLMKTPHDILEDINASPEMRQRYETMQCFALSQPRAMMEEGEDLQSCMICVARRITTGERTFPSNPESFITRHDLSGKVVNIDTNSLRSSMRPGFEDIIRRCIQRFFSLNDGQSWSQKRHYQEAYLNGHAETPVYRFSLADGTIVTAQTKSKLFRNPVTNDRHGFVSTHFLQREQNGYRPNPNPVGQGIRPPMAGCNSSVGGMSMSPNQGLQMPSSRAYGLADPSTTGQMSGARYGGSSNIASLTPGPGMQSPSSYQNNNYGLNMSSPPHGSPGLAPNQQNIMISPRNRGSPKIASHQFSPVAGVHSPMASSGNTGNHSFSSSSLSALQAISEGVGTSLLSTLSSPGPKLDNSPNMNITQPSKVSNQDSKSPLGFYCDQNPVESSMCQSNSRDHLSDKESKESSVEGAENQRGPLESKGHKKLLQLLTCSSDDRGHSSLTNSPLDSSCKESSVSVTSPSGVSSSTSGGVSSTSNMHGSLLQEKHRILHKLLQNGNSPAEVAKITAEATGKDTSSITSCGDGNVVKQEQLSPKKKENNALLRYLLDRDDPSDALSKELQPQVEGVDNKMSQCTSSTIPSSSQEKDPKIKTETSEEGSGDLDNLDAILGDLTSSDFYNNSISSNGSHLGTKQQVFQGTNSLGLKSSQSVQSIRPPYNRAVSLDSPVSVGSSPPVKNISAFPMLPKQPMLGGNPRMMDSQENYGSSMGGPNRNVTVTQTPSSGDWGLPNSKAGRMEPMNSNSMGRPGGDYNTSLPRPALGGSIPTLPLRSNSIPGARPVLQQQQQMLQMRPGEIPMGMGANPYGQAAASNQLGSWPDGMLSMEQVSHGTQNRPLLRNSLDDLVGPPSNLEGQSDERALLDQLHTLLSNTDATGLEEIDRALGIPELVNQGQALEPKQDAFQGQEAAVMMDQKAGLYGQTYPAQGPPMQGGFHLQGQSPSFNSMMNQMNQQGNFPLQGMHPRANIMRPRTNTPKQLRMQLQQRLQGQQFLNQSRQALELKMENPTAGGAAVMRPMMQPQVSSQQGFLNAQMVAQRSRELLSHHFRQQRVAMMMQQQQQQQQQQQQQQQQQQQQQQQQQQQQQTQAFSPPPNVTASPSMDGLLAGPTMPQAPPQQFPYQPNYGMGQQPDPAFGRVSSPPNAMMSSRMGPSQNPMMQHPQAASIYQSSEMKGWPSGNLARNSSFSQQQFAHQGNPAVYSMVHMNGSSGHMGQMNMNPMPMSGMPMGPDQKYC

[2] = test system: transactivating tegument protein VP16 (Human herpesvirus 1), Gal4-VP16 luciferase reporter; assay: VP16 transactivation inhibitors, counter-screen for SRC3 inhibitor project, cell-based, luminescence, high throughput (AID 588794; in the data active means inhibition above about 30%); conditions: mammalian cells, VP16-driven luciferase reporter luminescence; at 3.6 µM; stronger effect = higher value
[3] = target: Nuclear receptor coactivator 1 (Homo sapiens) (UniProt Q15788); assay: SRC1 coactivator transcriptional activity inhibitors, confirmation, cell-based, luminescence, quadruplicate (AID 588820;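 active means mean inhibition above 46.68%, the untreated control wells mean plus 3 SD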;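 further: 0% = DMSO wells and 100% = gossypol 36 µM treated wells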); conditions: HEK293 GAL4-SRC1 luciferase reporter, at 3.6 µM, stronger effect = higher value
[4] = VP16 transactivation inhibitors, counter-screen for SRC1 inhibitor project, cell-based, luminescence, high throughput (AID 588824; in the data active means inhibition above about 25%); conditions: cell-based VP16 transactivation luciferase luminescence; at 3.6 µM; stronger effect = higher value
[5] = target: Photoreceptor-specific nuclear receptor (Homo sapiens) (UniProt Q9Y5X4); assay: NR2E3 agonist confirmation in cells, cell-based, luminescence, CHO-S two-hybrid (AID 624378;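 active means average inhibition above a cutoff equal to the mean inhibition of all tested compounds plus one SD, cut at about 70% in these data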;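 further: 0% = DMSO in NR2E3 cells and 100% = DMSO in cells lacking NR2E3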); conditions: CHO-S mammalian two-hybrid NR2E3-NCOR, luciferase luminescence; at 3.98 µM; stronger effect = higher value
Chain of Photoreceptor-specific nuclear receptor (Homo sapiens) (Q9Y5X4 whole entry, looked up, the tested form may be a part): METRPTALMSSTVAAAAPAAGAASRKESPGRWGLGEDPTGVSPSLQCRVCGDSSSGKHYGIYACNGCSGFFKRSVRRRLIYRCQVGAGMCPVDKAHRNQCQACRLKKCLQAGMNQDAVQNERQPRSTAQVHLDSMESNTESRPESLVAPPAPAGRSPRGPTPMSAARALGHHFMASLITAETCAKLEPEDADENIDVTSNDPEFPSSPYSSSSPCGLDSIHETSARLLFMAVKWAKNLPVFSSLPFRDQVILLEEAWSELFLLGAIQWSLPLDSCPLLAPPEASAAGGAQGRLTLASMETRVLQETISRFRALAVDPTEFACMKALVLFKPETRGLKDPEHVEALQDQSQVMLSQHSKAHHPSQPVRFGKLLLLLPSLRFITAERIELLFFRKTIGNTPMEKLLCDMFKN

[6] = GAL4-VP16 reporter modulators, confirmation, counter-screen for NR2E3 agonist project, cell-based, luminescence, CHO-S, high throughput (AID 624379;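 active means mean inhibition above a cutoff equal to the average over all tested compounds plus one standard deviation, cut at about 70% in these data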;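 further: 0% = DMSO with VP16-transfected cells and 100% = DMSO with cells lacking VP16; higher means less reporter light so more repression of VP16 activity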); conditions: CHO-S GAL4-VP16 luciferase reporter, at 3.98 µM, stronger effect = higher value
[7] = StAR promoter reporter inhibitors, counter-screen for LRH-1 inverse agonist project, cell-based, luminescence, high throughput (AID 651611; in the data active means inhibition above about 28%); conditions: StAR promoter luciferase reporter counterscreen, at 3.6 µM, stronger effect = higher value
[8] = target: Nuclear receptor subfamily 5 group A member 2 (Homo sapiens) (UniProt O00482); assay: LRH-1 (NR5A2) inverse agonists, retest, confirmation, cell-based, luminescence (AID 651613; in the data active means inhibition above about 42%;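 further: HEK293T cells co-transfected with LRH-1 and StAR promoter luciferase reporter; 0% = vehicle wells and 100% = parental cells lacking receptor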); conditions: cell-based LRH-1 luciferase reporter, inverse agonism; at 3.6 µM; stronger effect = higher value
Chain of Nuclear receptor subfamily 5 group A member 2 (Homo sapiens) (O00482 whole entry, looked up): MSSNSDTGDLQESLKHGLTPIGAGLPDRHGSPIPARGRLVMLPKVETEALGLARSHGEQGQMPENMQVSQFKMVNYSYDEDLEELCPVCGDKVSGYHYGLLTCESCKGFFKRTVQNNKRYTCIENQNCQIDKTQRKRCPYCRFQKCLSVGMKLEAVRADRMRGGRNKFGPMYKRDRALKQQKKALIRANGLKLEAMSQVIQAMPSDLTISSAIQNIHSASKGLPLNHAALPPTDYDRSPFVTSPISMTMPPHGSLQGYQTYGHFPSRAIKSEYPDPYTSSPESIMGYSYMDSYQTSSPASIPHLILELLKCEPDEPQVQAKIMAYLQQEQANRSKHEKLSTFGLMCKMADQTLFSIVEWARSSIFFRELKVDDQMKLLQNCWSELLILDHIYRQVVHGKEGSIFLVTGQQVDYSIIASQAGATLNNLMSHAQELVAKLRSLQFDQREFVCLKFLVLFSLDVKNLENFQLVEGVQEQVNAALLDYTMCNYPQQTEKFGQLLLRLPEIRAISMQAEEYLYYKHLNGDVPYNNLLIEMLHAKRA

[9] = target: Steroidogenic factor 1 (Homo sapiens) (UniProt Q13285); assay: SF1 (NR5A1) inverse agonists, counter-screen for LRH-1 inverse agonist project, cell-based, luminescence, high throughput (AID 651614; in the data active means inhibition above about 44%;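 further: cells cotransfected with StAR promoter reporter and SF1 expression vector; 0% = vehicle on cells with receptor and 100% = vehicle on cells lacking receptor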); conditions: cell-based SF1 luciferase reporter, at 3.6 µM, stronger effect = higher value
Chain of Steroidogenic factor 1 (Homo sapiens) (Q13285 whole entry, looked up, the tested form may be a part): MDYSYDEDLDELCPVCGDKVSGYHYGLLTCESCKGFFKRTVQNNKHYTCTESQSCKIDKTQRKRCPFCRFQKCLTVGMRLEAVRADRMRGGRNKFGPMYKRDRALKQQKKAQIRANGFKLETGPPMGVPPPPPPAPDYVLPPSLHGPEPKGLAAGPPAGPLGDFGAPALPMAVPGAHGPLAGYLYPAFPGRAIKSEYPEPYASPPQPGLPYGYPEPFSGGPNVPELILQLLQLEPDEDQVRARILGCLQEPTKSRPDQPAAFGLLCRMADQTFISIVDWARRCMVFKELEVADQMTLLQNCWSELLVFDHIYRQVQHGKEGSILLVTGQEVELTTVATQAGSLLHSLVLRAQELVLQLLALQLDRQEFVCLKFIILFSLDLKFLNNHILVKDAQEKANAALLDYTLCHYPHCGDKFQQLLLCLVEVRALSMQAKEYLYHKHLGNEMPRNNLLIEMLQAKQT

[10] = VP16 transactivation reporter inhibitors, counter-screen for LRH-1 inverse agonist project, cell-based, luminescence, high throughput (AID 651615; in the data active means inhibition above about 33%); conditions: Gal4-VP16 luciferase reporter cells, at 3.6 µM, stronger effect = higher value
[11] = test system: transactivating tegument protein VP16 (Human herpesvirus 1); assay: VP16 transactivation reporter inhibitors, counter-screen for SRC2 inhibitor project, cell-based, luminescence, single concentration (AID 652007; in the data active means inhibition above about 36%); conditions: cell-based VP16 transactivation luciferase reporter, at 8.9 µM, stronger effect = higher value
[12] = target: Nuclear receptor coactivator 2 (Homo sapiens) (UniProt Q15596); assay: SRC2 coactivator transcriptional activity inhibitors, confirmation, cell-based, luminescence, HEK293, triplicate (AID 652008;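 active means mean inhibition above 46.5%, the solvent-only control mean plus 3 SD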;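 further: 0% = DMSO-treated cells and 100% = Gossypol at 36 µM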); conditions: HEK293 GAL4-SRC2 luciferase reporter, at 8.9 µM, stronger effect = higher value
Chain of Nuclear receptor coactivator 2 (Homo sapiens) (Q15596 whole entry, looked up, the tested form may be a part): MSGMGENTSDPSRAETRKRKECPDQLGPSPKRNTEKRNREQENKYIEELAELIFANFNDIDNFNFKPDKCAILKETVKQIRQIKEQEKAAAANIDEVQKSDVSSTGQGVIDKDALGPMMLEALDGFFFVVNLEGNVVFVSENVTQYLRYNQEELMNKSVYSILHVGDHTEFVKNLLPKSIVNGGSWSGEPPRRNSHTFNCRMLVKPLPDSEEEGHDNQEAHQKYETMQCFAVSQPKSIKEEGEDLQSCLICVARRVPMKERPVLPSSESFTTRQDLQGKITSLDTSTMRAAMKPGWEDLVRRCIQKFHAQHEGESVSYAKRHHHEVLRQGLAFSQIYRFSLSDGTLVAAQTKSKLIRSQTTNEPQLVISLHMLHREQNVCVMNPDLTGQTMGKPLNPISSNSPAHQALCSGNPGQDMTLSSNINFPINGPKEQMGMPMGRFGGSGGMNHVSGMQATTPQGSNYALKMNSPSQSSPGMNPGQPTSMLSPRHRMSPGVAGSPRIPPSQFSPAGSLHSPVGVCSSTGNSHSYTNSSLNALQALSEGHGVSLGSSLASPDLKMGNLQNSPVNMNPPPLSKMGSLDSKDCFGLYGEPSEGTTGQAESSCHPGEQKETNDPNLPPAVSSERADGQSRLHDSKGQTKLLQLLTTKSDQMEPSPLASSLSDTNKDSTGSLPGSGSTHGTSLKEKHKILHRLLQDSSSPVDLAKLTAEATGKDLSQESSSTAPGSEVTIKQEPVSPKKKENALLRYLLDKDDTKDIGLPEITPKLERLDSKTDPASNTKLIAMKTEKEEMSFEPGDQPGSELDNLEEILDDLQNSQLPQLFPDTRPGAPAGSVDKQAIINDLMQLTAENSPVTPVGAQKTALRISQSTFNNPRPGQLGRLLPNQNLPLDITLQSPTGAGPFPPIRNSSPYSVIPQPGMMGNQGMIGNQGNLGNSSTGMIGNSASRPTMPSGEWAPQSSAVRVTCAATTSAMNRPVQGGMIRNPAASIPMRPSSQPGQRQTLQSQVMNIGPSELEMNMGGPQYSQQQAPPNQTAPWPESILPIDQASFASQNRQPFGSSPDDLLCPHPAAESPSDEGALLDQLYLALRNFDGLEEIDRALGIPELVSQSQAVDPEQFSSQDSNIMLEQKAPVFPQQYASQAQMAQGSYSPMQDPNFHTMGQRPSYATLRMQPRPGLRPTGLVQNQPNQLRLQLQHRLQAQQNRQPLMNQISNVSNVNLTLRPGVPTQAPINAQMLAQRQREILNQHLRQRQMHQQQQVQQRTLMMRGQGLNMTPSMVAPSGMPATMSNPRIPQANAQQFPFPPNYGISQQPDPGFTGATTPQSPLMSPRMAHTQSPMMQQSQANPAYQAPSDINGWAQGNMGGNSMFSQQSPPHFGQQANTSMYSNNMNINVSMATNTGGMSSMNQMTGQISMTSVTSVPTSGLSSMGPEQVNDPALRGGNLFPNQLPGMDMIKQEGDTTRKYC

[13] = Gal4-VP16 luciferase reporter inhibitors, counter-screen for COUP-TFII antagonist project, cell-based, luminescence, HEK293 (AID 687007; in the data active means inhibition above about 13%); conditions: at 8.5 µM, stronger effect = higher value
[14] = target: COUP transcription factor 2 (Homo sapiens) (UniProt P24468); assay: NR2F2 transcriptional activity inhibitors, confirmation, cell-based, luciferase reporter, HEK293, triplicate (AID 687008;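 active means mean inhibition over three repeats above a set limit taken from the earlier primary screen, cut at about 38% in these data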;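 further: 100% = cells given the luciferase reporter alone without the COUP-TF2 vector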); conditions: HEK293 NGFI-A luciferase reporter, luminescence; at 8.5 µM; stronger effect = higher value
Chain of COUP transcription factor 2 (Homo sapiens) (P24468 whole entry, looked up): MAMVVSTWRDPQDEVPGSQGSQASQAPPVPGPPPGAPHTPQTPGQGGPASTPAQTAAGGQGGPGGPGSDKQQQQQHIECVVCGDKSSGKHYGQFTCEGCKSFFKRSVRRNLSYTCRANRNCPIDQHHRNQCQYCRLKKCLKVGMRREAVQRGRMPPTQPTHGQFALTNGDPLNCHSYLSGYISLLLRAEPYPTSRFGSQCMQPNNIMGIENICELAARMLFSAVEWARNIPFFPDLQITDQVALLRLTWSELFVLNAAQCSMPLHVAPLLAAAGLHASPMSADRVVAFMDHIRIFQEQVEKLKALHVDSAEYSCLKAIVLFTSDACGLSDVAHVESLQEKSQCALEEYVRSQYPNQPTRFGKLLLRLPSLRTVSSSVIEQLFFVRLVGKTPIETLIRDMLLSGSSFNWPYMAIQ

Compound	inhibition [1]	inhibition [2]	inhibition [3]	inhibition [4]	inhibition [5]	inhibition [6]	inhibition [7]	inhibition [8]	inhibition [9]	inhibition [10]	inhibition [11]	inhibition [12]	inhibition [13]	inhibition [14]
COc1ccc(Nc2ncnc3ccc(Br)cc23)c(OC)c1	67.1% (active)	9.75%	68.4% (active)	8.18%	85.3% (active)	75.5% (active)	86% (active)	47.3% (active)	79.2% (active)	30.8% (active)	32.4%	93.8% (active)	7.13%	11.9%
N#Cc1c2ccc(O)cc2n2ccccc12	41.8%	21.9%	42.8%	11.9%										
CC(=NNC(=S)N1CCN(C2CCCCCC2)CC1)c1ccccn1	50% (active)	83.7% (active)	66.2% (active)	71% (active)			81.8% (active)	98.5% (active)	85.4% (active)	65.2% (active)				
CC[n+]1c(/C=C/N(C)c2ccccc2)oc2ccccc21	34.7%	55.8% (active)	16.9%	55.2% (active)			31.9% (active)	82% (active)	69% (active)	73.2% (active)				
O=C(Nc1ccc2c(c1)OCCO2)C1CCCC1	15.8%	-21.9%	-2.87%	-33.3%	53.2%	13.8%					-46%	51.9% (active)		
Cc1[nH]c(=O)c(C(=O)/C=C/c2ccccc2)c2c1CCCC2	66.8% (active)	56.1% (active)	70.5% (active)	57.9% (active)	24.6%	48%	54.4% (active)	71.7% (active)	68.2% (active)	74.8% (active)	50.1% (active)	63.9% (active)		
CC1(C)CC2CC(C)(CN2S(=O)(=O)c2ccc(C(=O)Nc3ccc(S(=O)(=O)N4CCOCC4)cc3)cc2)C1 (configuration not stated)	24.1%	42.4% (active)	4.08%	44.1% (active)			22.1%	53.1% (active)	46.4% (active)	57.8% (active)				
COc1cccc(/C=N/Nc2ncnc3c2ncn3Cc2ccccc2)c1O	58.9% (active)	31% (active)	48% (active)	28.4% (active)			84.4% (active)	99.4% (active)	86.1% (active)	78.3% (active)				
CCCCC(=O)NC(c1ccccc1Cl)c1ccc2cccnc2c1O (configuration not stated)	26.3%	32.7% (active)	41%	50.9% (active)			74.1% (active)	76.5% (active)	80.8% (active)	74.4% (active)				
CCN(CC)c1ccc2nc3ccccc3[n+](CC)c2c1	50.2% (active)	54.2% (active)	40.5%	59.6% (active)			69.4% (active)	88.3% (active)	80.2% (active)	68.7% (active)				
CC(C)(C)c1ccc(Oc2ccc(N)cc2)cc1	68.3% (active)	61.4% (active)	52.4% (active)	57.7% (active)	36.9%	71.6% (active)	71.2% (active)	88.6% (active)	78.9% (active)	60.1% (active)	90.2% (active)	95.2% (active)	91.8% (active)	101% (active)
OCCCNc1cc(-c2ccnc(Nc3cccc(Cl)c3)n2)ccn1	95.9% (active)	97.1% (active)	84.5% (active)	96.3% (active)			89.9% (active)	108% (active)	96.5% (active)	97.9% (active)				
OCCCNc1nccc(-c2cc(Nc3cccc(Cl)c3)ncn2)n1	95% (active)	95.2% (active)	83.5% (active)	95.1% (active)	100% (active)	93.9% (active)	88.5% (active)	108% (active)	96.5% (active)	93.2% (active)	57.9% (active)	49.7% (active)	6.3%	31.2%
C=CCn1c(C)cc(C2=NNC(=NCC)SC2)c1C	87% (active)	85.3% (active)	74.7% (active)	81% (active)	77.4% (active)	73% (active)	82.1% (active)	75.7% (active)	79.8% (active)	75.6% (active)	81.8% (active)	93% (active)	82% (active)	105% (active)
Cc1oc2c(F)c(F)c(F)c(F)c2c1S(=O)(=O)Nc1cccc(C(F)(F)F)c1	-6.6%	11.6%	12.8%	4.85%	100% (active)	93.3% (active)								
